Consider 60 molecules from paper PMC4336329 (PLoS ONE, 2015).

Each structure is given as a SMILES string. Among all 310,000 compounds or so, about 14,000 (4.5%) showed an effect of 50% or more. Effects have a minus sign here. The sample as a whole holds a higher share of strong results than the screen did.
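Further: peak tail current of the secondary pulse compared with the same well before compound.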

human ether-à-go-go-related gene (hERG) potassium channel, sequence (Q12809 whole entry, looked up): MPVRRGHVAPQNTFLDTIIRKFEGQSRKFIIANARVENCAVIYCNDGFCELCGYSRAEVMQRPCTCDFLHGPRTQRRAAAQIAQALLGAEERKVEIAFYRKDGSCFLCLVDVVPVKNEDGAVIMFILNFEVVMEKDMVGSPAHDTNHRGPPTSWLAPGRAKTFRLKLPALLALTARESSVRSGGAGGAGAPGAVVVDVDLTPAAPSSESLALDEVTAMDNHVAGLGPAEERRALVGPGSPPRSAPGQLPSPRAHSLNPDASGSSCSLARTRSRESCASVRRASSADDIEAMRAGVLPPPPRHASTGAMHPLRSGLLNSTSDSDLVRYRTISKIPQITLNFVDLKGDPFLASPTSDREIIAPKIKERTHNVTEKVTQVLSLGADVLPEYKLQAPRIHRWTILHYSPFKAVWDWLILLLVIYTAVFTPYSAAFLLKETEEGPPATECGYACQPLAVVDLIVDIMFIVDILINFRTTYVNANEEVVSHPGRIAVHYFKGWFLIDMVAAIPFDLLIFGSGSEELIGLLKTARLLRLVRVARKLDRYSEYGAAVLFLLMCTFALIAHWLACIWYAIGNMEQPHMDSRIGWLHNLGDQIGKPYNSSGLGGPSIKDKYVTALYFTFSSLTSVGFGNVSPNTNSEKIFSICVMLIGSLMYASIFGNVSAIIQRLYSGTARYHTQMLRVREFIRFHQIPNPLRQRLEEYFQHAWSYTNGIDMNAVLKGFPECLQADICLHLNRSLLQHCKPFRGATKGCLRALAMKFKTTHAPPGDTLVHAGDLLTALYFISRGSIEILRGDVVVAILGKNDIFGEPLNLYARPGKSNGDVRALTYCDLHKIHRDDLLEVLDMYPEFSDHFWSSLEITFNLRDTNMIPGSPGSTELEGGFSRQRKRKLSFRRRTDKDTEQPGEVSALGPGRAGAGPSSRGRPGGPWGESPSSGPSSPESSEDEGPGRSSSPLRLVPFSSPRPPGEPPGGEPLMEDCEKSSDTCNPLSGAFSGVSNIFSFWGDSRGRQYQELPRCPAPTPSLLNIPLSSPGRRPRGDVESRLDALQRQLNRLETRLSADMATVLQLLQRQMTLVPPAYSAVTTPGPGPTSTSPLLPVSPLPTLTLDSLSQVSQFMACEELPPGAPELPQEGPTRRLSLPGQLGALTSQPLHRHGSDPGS

The assay has as its target human ether-à-go-go-related gene (hERG) potassium channel (human, UniProt Q12809). Briefly: primary screen, population patch clamp on CHO cells stably expressing hERG; higher = less effect of the substance.
Take `CCOC(=O)Cc1cc(C)[nH]c1C(=O)OCC`: the “hERG current change (%, negative = inhibition) at 10uM” value came to -5.81%.
Take `Cc1ccc(S(=O)(=O)N2CCN(CCNC(=O)C(=O)Nc3ccc(F)cc3)CC2)cc1`: the “hERG current change (%, negative = inhibition) at 10uM” value was 2.09%.
In the case of `COc1ccc(CN(C(=O)c2ccco2)C2CC(C)N(C)CC2C)cc1` (stereo not drawn), the “hERG current change (%, negative = inhibition) at 10uM” value is -53.4%.
For the molecule `Cc1ccc(S(=O)(=O)c2nc(-c3cccs3)oc2NCCCN(C)C)cc1`, the “hERG current change (%, negative = inhibition) at 10uM” value is on record as -67.8%.
Regarding `Cc1ccnc(SCC(=O)c2ccc(Br)s2)n1`, the “hERG current change (%, negative = inhibition) at 10uM” value is listed as 3.59%.
As for `Cn1c(N2CCN(c3ccccn3)CC2)nc2c1c(=O)n(Cc1ccc(Cl)cc1)c(=O)n2C`, the figure is -18%; as for `Cc1ccc2c(Cl)cc(Cl)c(OCC(=O)N3CCOCC3)c2n1`, -8.28%; as for `Cc1c(C(=O)NCC(C)C)sc2nc(-c3ccc(F)cc3)cn12`, -5.46%.
For `Cc1cccc(CCN2C(N(C)C)=NC[C@@H]2CC(C)C)c1`, the “hERG current change (%, negative = inhibition) at 10uM” value was -18.1%.
In the case of `CN(C)CCCN(C(=O)c1ccc(S(=O)(=O)N2CCCCCC2)cc1)c1nc2ccc(Br)cc2s1.Cl`, the “hERG current change (%, negative = inhibition) at 10uM” value turned out to be -22%.
On to `CCc1ccc(N(CC(=O)NC2CCCCC2)C(=O)CNC(=O)c2ccco2)cc1`, for which the “hERG current change (%, negative = inhibition) at 10uM” value was -13.6%.
As for `CCc1nc(Nc2ccccc2F)c2oc3ccccc3c2n1.Cl`, the figure is 6.04%.
As to `O=C(CSc1nc(-c2ccccc2)c(-c2ccccc2)[nH]1)NCc1ccco1`, the “hERG current change (%, negative = inhibition) at 10uM” value is -1.63%.
`CCOC(=O)c1nc(C)nc(Sc2n[nH]c(-c3cc(Cl)cc(Cl)c3)n2)c1C`: the “hERG current change (%, negative = inhibition) at 10uM” value was 4.12%.
In the case of `COc1ccc(Cl)cc1NC(=O)CCCN1C(=O)CCC1=O`, the “hERG current change (%, negative = inhibition) at 10uM” value was 14.4%.
As for `Cc1ccc(NC(=O)COC(=O)COc2ccc3ccc(=O)oc3c2)cc1[N+](=O)[O-]`, the figure is 3.51%.
As to `CCOc1ccc(CN2CCC(n3nccc3NC(=O)C3CC3)CC2)cc1CO`, the “hERG current change (%, negative = inhibition) at 10uM” value is -57.1%.
As for `Cc1cccc(NC(=O)CSc2nc3nc(C)cc(C)n3n2)c1`, the “hERG current change (%, negative = inhibition) at 10uM” value is listed as -32.6%.
As to `CCOc1cc(CNCC(C)C)c(Cl)cc1OCC(=O)Nc1ccccc1`, the “hERG current change (%, negative = inhibition) at 10uM” value is on record as -15.2%.
In the case of `Cc1cccc(N2CN(Cc3cccnc3)CNC2=S)c1`, the “hERG current change (%, negative = inhibition) at 10uM” value is -3.28%.
Take `O=C(COc1ccccc1O)N1CCN(C(=O)c2ccco2)CC1`: the “hERG current change (%, negative = inhibition) at 10uM” value is -24.8%.
As for `Cc1ccc(-c2csnn2)cc1`, the “hERG current change (%, negative = inhibition) at 10uM” value was 6.13%.
As for `COc1ccc(CN2C3CCCC2CC(NC(=O)Nc2ccccc2C)C3)cc1` (stereo not drawn), the figure is -59%.
Consider `CC(C)CN(C(=O)COC(=O)/C=C/c1ccccc1)C1CCS(=O)(=O)C1` (stereo not drawn), for which the “hERG current change (%, negative = inhibition) at 10uM” value was determined as -10.7%.
For the molecule `O=C(/C=C/c1cccc(F)c1)NC1CCN(Cc2ccccc2)CC1`, the “hERG current change (%, negative = inhibition) at 10uM” value is -70.6%.
For `Cc1nn(Cc2ccccc2)c(C)c1C(=O)OCC(=O)c1cc(C)n(C2CC2)c1C`, the “hERG current change (%, negative = inhibition) at 10uM” value is reported as -10.2%.
Consider `COC(=O)c1ccc(C(c2c(N)n(CC(C)C)c(=O)[nH]c2=O)N2CCN(c3ccccc3)CC2)cc1` (stereo not drawn), for which the “hERG current change (%, negative = inhibition) at 10uM” value stood at -8.97%.
Consider `COc1ccc(N(C(=O)/C=C/c2ccccc2)C2=CC3CCC(C2)N3C)cc1.Cl` (stereo not drawn), for which the “hERG current change (%, negative = inhibition) at 10uM” value was -74.6%.
As for `Cc1ccc(C(=O)N/C(=C\c2cccs2)C(=O)NCCCN2CCOCC2)cc1`, the figure is -61.4%.
For the molecule `Cc1c(C(c2cccc([N+](=O)[O-])c2O)c2c(C)n(C)n(-c3ccccc3)c2=O)c(=O)n(-c2ccccc2)n1C`, the “hERG current change (%, negative = inhibition) at 10uM” value is -2.28%.
For the molecule `COc1ccc(/C=C/C(=O)OCc2cccc([N+](=O)[O-])c2)cc1`, the “hERG current change (%, negative = inhibition) at 10uM” value is -9.66%.
In the case of `CC(C)(C)OC(=O)N1CCC(CC2CC(c3ccccc3)=NO2)(C(=O)O)CC1` (stereo not drawn), the “hERG current change (%, negative = inhibition) at 10uM” value is 14.7%.
As to `CN1CCc2nc(SCCOc3ccccc3)c(C#N)cc2C1`, the “hERG current change (%, negative = inhibition) at 10uM” value is -66.3%.
As for `CCN1CCN(C(=O)C2CCN(C(=O)c3cc4sccc4n3CC)CC2)CC1`, the figure is -2.39%; as for `N#C/C(=C\c1ccc(-c2nc3ccccc3s2)o1)C(N)=O`, 5.03%; as for `O=C(CN1CCOCC1)NNc1nc(-c2ccccc2)c2cc(Br)ccc2n1`, -38.7%.
Consider `Cc1ccc(-n2c(C)cc(C(=O)COC(=O)C3=NNC(=O)CC3)c2C)cc1`, for which the “hERG current change (%, negative = inhibition) at 10uM” value came to -42.3%.
Turning to `CCCNC(=O)COC(=O)c1cccnc1Nc1ccccc1F`, the “hERG current change (%, negative = inhibition) at 10uM” value is reported as -9.21%.
In the case of `Cn1nc(-c2ccc(Cl)cc2)c2cc(C(=O)NCCCN3CCOCC3)sc21`, the “hERG current change (%, negative = inhibition) at 10uM” value is -13.1%.
Regarding `COc1cc(C)c(C(=O)Oc2cc(C)c(C(=O)O)c(O)c2)c(O)c1`, the “hERG current change (%, negative = inhibition) at 10uM” value came to 11.5%.
As for `O=C(c1ccc(-n2cnnn2)cc1)N1CCN(C(c2ccccc2)c2ccccc2)CC1`, the “hERG current change (%, negative = inhibition) at 10uM” value is given as -64.7%.
With `Cc1nnc(NC(=O)c2ccc(S(=O)(=O)N3CCc4ccccc4C3)cc2)o1`, the “hERG current change (%, negative = inhibition) at 10uM” value is listed as 8.81%.
As for `COc1ccc(C(=O)N2CCCCC2)cc1S(=O)(=O)Nc1cccc(C(=O)O)c1`, the figure is 6.94%; as for `O=C(O)/C(=C\c1ccc2ccccc2c1)c1cccc2ccccc12`, 6.53%.
As for `CCc1ccc(S(=O)(=O)N/N=C\c2ccc3c(c2)OCO3)cc1`, the figure is 9.85%.
`Cc1ccc2c(c1)c1ncnc(N3CCN(c4ccccc4)CC3)c1n2C`: the “hERG current change (%, negative = inhibition) at 10uM” value is reported as -12.3%.
As for `NNC(=O)c1sccc1OCc1ccc(Cl)cc1`, the “hERG current change (%, negative = inhibition) at 10uM” value is listed as 2.41%.
For the molecule `CC(=O)Nc1c(C(=O)C2CC2)oc2ccccc12`, the “hERG current change (%, negative = inhibition) at 10uM” value is -7%.
On to `O=C(Nc1ccc(Oc2cccnc2)cc1)C1CCCCN1Cc1ccc(CO)o1` (stereo not drawn), for which the “hERG current change (%, negative = inhibition) at 10uM” value was determined as 1.59%.
Turning to `CCCCc1nc(SCC(=O)N2CCCC2)c2c(=O)n(C)c(=O)n(C)c2n1`, the “hERG current change (%, negative = inhibition) at 10uM” value was -23%.
With `CN(Cc1ccccc1)C1=CC(=[N+]2CCCC2)CC(C)(C)C1.[I-]`, the “hERG current change (%, negative = inhibition) at 10uM” value is on record as -55.4%.
As to `COc1ccc(C(=O)NCc2nnc(SCC(=O)N3CCCCC3)o2)cc1`, the “hERG current change (%, negative = inhibition) at 10uM” value was determined as 29.8%.
As for `Cc1ccc(NC(=O)COc2cccc(-n3cnnn3)c2)cc1[N+](=O)[O-]`, the “hERG current change (%, negative = inhibition) at 10uM” value is reported as -0.307%.
For `O=C(O)C(=O)O.c1ccc(-c2cc(N3CCOCC3)nc3ccccc23)cc1`, the “hERG current change (%, negative = inhibition) at 10uM” value is recorded as -11.6%.
With `CC(=NCCC1=CCCCC1)c1c(O)n(-c2ccccc2)c(=O)[nH]c1=O`, the “hERG current change (%, negative = inhibition) at 10uM” value is 4.58%.
As to `O=C(Nc1ccccc1N1CCOCC1)c1ccc(Cl)c(S(=O)(=O)NCc2ccco2)c1`, the “hERG current change (%, negative = inhibition) at 10uM” value is -51.8%.
Regarding `COc1ccc(S(=O)(=O)N2CCOCC2)cc1NC(=O)COC(=O)C1CCC1`, the “hERG current change (%, negative = inhibition) at 10uM” value is given as -6.23%.
As for `O=C(Nc1ccnn1C1CCN(Cc2cccc(OCCO)c2)CC1)C1CCCC1`, the figure is -24.8%; as for `C=C(C)CN1CC[C@]23c4c5ccc(O)c4O[C@H]2c2[nH]c4ccccc4c2C[C@@]3(O)C1C5.Cl.O`, 4.9%; as for `CC(C)Oc1ccc(C(CCNCc2ccc(O)cc2)c2ccccc2)cc1` (stereo not drawn), -58.7%.
